Read-out in assay [1]: Human Leukocyte Antigen - DR isotype (HLADR), HLA-DRA (gene 3122)
The assay is described as follows: BSK_BE3C_HLADR: BioMAP Diversity Plus: BE3C Assay for Human Leukocyte Antigen - DR isotype (HLADR) Biomarker Activity (AID 2283032). To be noted: primary human bronchial epithelial cells; actives raise or lower the signal. In a few lines: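 ELISA read-out of HLA-DR on human lung bronchial epithelial primary cells, measured 24 h post-dosing. Both increases and decreases were scored relative to DMSO vehicle.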

Read-out in assay [2]: Vascular cell adhesion molecule 1 (VCAM1), VCAM1 (gene 7412)
The assay is described as follows: BSK_4H_VCAM1: BioMAP Diversity Plus: 4H Assay for Vascular cell adhesion molecule 1 (VCAM1) Biomarker Activity (AID 2283033).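 As to outcome: cell-surface VCAM-1 protein measured by ELISA.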 To be noted: primary human endothelial cells (HUVEC); actives raise or lower the signal. In a few lines:
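ELISA read-out of VCAM-1 on human umbilical vein endothelium 24 hours after chemical dosing; gain or loss of signal was fitted relative to DMSO, with sulforhodamine B staining of parallel cultures flagging overt cytotoxicity.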

Read-out in assay [3]: Interferon-gamma inducible Protein 10 (IP10), CXCL10 (gene 3627)
Kind of assay: BSK_BE3C_IP10: BioMAP Diversity Plus: BE3C Assay for Interferon-gamma inducible Protein 10 (IP10) Biomarker Activity (AID 2283034). To be noted: primary human bronchial epithelial cells; actives raise or lower the signal. An outline of the steps:
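Chemical is dosed onto human lung bronchial epithelial primary cells, cultures are incubated 24 h, and IP-10 is then quantified by ELISA. Gain or loss of signal is fitted in both directions relative to DMSO.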

Read-out in assay [4]: Monokine induced gamma interferon (MIG), CXCL9 (gene 4283)
Kind of assay: BSK_BE3C_MIG: BioMAP Diversity Plus: BE3C Assay for Monokine induced gamma interferon (MIG) Biomarker Activity (AID 2283035).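 As to outcome: MIG protein measured by ELISA in BE3C cultures after 24 h of dosing.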 To be noted: primary human bronchial epithelial cells; actives raise or lower the signal. In a few lines:
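Primary human bronchial epithelial cells treated for 24 h; MIG levels measured by ELISA, fitted bidirectionally versus DMSO. Parallel SRB total-protein staining assessed cytotoxicity.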

Read-out in assay [5]: Transforming growth factor beta 1 (TGFb1), TGFB1 (gene 7040)
Kind of assay: BSK_BE3C_TGFb1: BioMAP Diversity Plus: BE3C Assay for Transforming growth factor beta 1 (TGFb1) Biomarker Activity (AID 2283036;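 as to outcome: TGF-b1 protein level measured by ELISA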). To be noted: primary human bronchial epithelial cells; actives raise or lower the signal. An outline of the steps:
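Primary human lung bronchial epithelial cells; compound exposure 24 h; TGF-b1 by ELISA; bidirectional fit, DMSO baseline. Parallel SRB total-protein staining for cytotoxicity.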

Read-out in assay [6]: Plasminogen activator inhibitor-1 (PAI1), SERPINE1 (gene 5054)
The assay is described as follows: BSK_BE3C_PAI1: BioMAP Diversity Plus: BE3C Assay for Plasminogen activator inhibitor-1 (PAI1) Biomarker Activity (AID 2283037). To be noted: primary human bronchial epithelial cells; actives raise or lower the signal. In a few lines: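 Primary human lung bronchial epithelial cells; chemical dosing; 24 h; PAI-1 measured by ELISA; bidirectional fit referenced to DMSO as negative control.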

Read-out in assay [7]: urokinase plasminogen activator (uPA), PLAU (gene 5328)
Kind of assay: BSK_BE3C_uPA: BioMAP Diversity Plus: BE3C Assay for urokinase plasminogen activator (uPA) Biomarker Activity (AID 2283038).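 As to outcome: uPA protein level quantified by ELISA in cell cultures; uPA read one day after compound addition.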 To be noted: primary human bronchial epithelial cells; actives raise or lower the signal. In a few lines: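 ELISA for uPA on human primary bronchial epithelial cultures 24 h post-treatment, gain or loss against DMSO. Parallel SRB staining (0.1% after 10% TCA fixation, 560 nm) assessed overt cytotoxicity.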

Read-out in assay [8]: Urokinase-type plasminogen activator receptor (uPAR), PLAUR (gene 5329)
Kind of assay: BSK_BE3C_uPAR: BioMAP Diversity Plus: BE3C Assay for Urokinase-type plasminogen activator receptor (uPAR) Biomarker Activity (AID 2283039).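 As to outcome: cells exposed to compound for one day before measurement.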 The conditions noted are these: primary human bronchial epithelial cells; actives raise or lower the signal. In a few lines: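 Human bronchial epithelial primary cells; chemical exposure 24 h; uPAR by ELISA; bidirectional fit vs DMSO control.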

Read-out in assay [9]: Interleukin-6 (IL6), IL6 (gene 3569)
The assay is described as follows: BSK_CASM3C_IL6: BioMAP Diversity Plus: CASM3C Assay for Interleukin-6 (IL6) Biomarker Activity for (AID 2283040). The conditions noted are these: primary human coronary artery smooth muscle cells; actives raise or lower the signal.

Read-out in assay [10]: Tissue plasminogen activator (tPA), PLAT (gene 5327)
Kind of assay: BSK_BE3C_tPA: BioMAP Diversity Plus: BE3C Assay for Tissue plasminogen activator (tPA) Biomarker Activity (AID 2283041).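 As to outcome: tPA level quantified by ELISA one day after compound addition.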 The conditions noted are these: primary human bronchial epithelial cells; actives raise or lower the signal. In a few lines:
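Primary human lung bronchial epithelial cultures receive test chemical; after 24 h, tPA is quantified by ELISA, and gain or loss of signal is fitted bidirectionally relative to DMSO baseline.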

Read-out in assay [11]: Interleukin-8 (IL8), CXCL8 (gene 3576)
The assay is described as follows: BSK_CASM3C_IL8: BioMAP Diversity Plus: CASM3C Assay for Interleukin-8 (IL8) Biomarker Activity (AID 2283042).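 Also: IL-8 protein level quantified by ELISA.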 To be noted: primary human coronary artery smooth muscle cells; actives raise or lower the signal.

Read-out in assay [12]: Human Leukocyte Antigen - DR isotype (HLADR), HLA-DRA (gene 3122)
The assay is described as follows: BSK_CASM3C_HLADR: BioMAP Diversity Plus: CASM3C Assay for Human Leukocyte Antigen - DR isotype (HLADR) Biomarker Activity (AID 2283043).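 Also: cell-surface HLA-DR protein level quantified by ELISA.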 To be noted: primary human coronary artery smooth muscle cells; actives raise or lower the signal.

Read-out in assay [13]: Macrophage colony-stimulating factor (MCSF), CSF1 (gene 1435)
Kind of assay: BSK_CASM3C_MCSF: BioMAP Diversity Plus: CASM3C Assay for Macrophage colony-stimulating factor (MCSF) Biomarker Activity (AID 2283044).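 Also: M-CSF protein amount quantified by ELISA after 24 h exposure.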 The conditions noted are these: primary human coronary artery smooth muscle cells; actives raise or lower the signal.

Read-out in assay [14]: Low-density lipoprotein receptor (LDLR), LDLR (gene 3949)
Kind of assay: BSK_CASM3C_LDLR: BioMAP Diversity Plus: CASM3C Assay for Low-density lipoprotein receptor (LDLR) Biomarker Activity (AID 2283045).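 Also: LDLR protein level on the cell surface quantified by ELISA.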 The conditions noted are these: primary human coronary artery smooth muscle cells; actives raise or lower the signal.

Read-out in assay [15]: Monocyte Chemoattractant Protein-1 (MCP1), CCL2 (gene 6347)
Kind of assay: BSK_CASM3C_MCP1: BioMAP Diversity Plus: CASM3C Assay for Monocyte Chemoattractant Protein-1 (MCP1) Biomarker Activity (AID 2283046).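 Also: MCP-1 level quantified by ELISA 24 h after dosing.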 The conditions noted are these: primary human coronary artery smooth muscle cells; actives raise or lower the signal.

Assay [16] can be described thus: BSK_CASM3C_Proliferation: Cell Proliferation Assessment in the BioMAP Diversity Plus: CASM3C Assay (AID 2283047).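 Also: sulforhodamine B total protein stain as relative cell number at 560 nm; sub-confluent cells exposed 48 h before staining; fitted both ways against DMSO so gain or loss of cell number.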 The conditions noted are these: primary human coronary artery smooth muscle cells.
Read-out in assay [17]: Monokine induced gamma interferon (MIG), CXCL9 (gene 4283)
Kind of assay: BSK_CASM3C_MIG: BioMAP Diversity Plus: CASM3C Assay for Monokine induced gamma interferon (MIG) Biomarker Activity (AID 2283048). To be noted: primary human coronary artery smooth muscle cells; actives raise or lower the signal.

Read-out in assay [18]: serum amyloid A (SAA), SAA1 (gene 6288)
The assay is described as follows: BSK_CASM3C_SAA: BioMAP Diversity Plus: CASM3C Assay for serum amyloid A (SAA) Biomarker Activity (AID 2283049).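 Also: SAA protein level quantified by ELISA.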 The conditions noted are these: primary human coronary artery smooth muscle cells; actives raise or lower the signal.

Assay [19] in a line: BSK_CASM3C_SRB: Viability Assessment in the BioMAP Diversity Plus: CASM3C Assay (AID 2283050).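 Also: total protein by SRB staining as cytotoxicity measure in parallel cultures.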 To be noted: primary human coronary artery smooth muscle cells.
Read-out in assay [20]: Thrombomodulin, THBD (gene 7056)
The assay is described as follows: BSK_CASM3C_Thrombomodulin: BioMAP Diversity Plus: CASM3C Assay for Thrombomodulin Biomarker Activity (AID 2283051).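 Also: thrombomodulin protein level measured by ELISA 24 h after dosing.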 To be noted: primary human coronary artery smooth muscle cells; actives raise or lower the signal.

Where “and” joins values, the source holds several entries; their conditions need not be identical. Equal values may be shown once. Some structures have more than one record in an assay (separate samples or runs), and their calls can disagree. Calls of active or inactive are those of the source. The calls were made as follows: active = hit-call score of the fitted dose curve at least 0.9, where 1 is the maximum; inactive = score below 0.9.

For `CNC(=O)/C=C(\C)OP(=O)(OC)OC`, the result in assay [1], in [2], in assay [3], in [4], in assay [5] and in [6] was inactive. In addition, the outcome in assay [7], in assay [8], in assay [9], in [10], in assay [11] and in assay [12] was inactive. Besides, the result in assay [13], in assay [14], in assay [15], in assay [16], in assay [17] and in assay [18] was inactive. Besides, the outcome in assay [19] and in assay [20] was inactive.
For `OCCOc1ccccc1`, the result in assay [1], in assay [2], in assay [3], in [4], in assay [5] and in assay [6] was inactive. Moreover, the outcome in assay [7], in [8], in assay [9], in [10], in [11] and in [12] was inactive. The result in assay [13], in [14], in assay [15], in assay [16], in assay [17] and in [19] was inactive. For the same compound, the result in assay [20] was inactive. In addition, the half-maximal activity concentration (AC50) in assay [18] is 20 µM (active).
Turning to `CCC(C)(C)C(=O)OC1=C(c2ccc(Cl)cc2Cl)C(=O)OC12CCCCC2`, the half-maximal activity concentration (AC50) was 23.5 µM (active) in [1]; 36.6 µM (active) in assay [2]; 31.3 µM (active) in assay [3]; 34.2 µM (active) in assay [4]; 35.7 µM (active) in [5]; 20 µM (active) in assay [6]. The AC50 in [7] is 31.1 µM (active); in assay [8], 36.4 µM (active); in assay [10], 20 µM (active); in [13] it was 13.7 µM (active); in assay [16], 25.7 µM (active); in [19] it was 28.7 µM (active). Also, the half-maximal activity concentration (AC50) in [20] was 10.5 µM (active). Further, the outcome in assay [9], in assay [11], in assay [12], in assay [14], in assay [15] and in [17] was inactive. Moreover, the result in [18] was inactive.
In the case of `Oc1cc(Cl)ccc1Oc1ccc(Cl)cc1Cl`, the AC50 in [1] was 30.3 µM (active) [middle of 4 runs]; in assay [2], 23.8 µM (active) [middle of 4 runs]; in [3], 29.3 µM (active) [middle of 4 runs]; in [4], 36 µM (active) [middle of 4 runs]; in assay [5], 27.5 µM (active) [middle of 4 runs]; in assay [6] it was 30.1 µM (active) [middle of 4 runs]. For the same compound, the AC50 in assay [7] was 31.2 µM (active) [middle of 4 runs]; in assay [8], 30.5 µM (active) [middle of 4 runs]; in [10], 20.4 µM (active) [middle of 4 runs]; in [11], 37.7 µM (active) [middle of 4 runs]; in [12] it was 29.4 µM (active) [middle of 4 runs]; in [13], 34 µM (active) [middle of 4 runs]. Moreover, the half-maximal activity concentration (AC50) in assay [14] was 30 µM (active) [middle of 4 runs]; in [15] it was 33.6 µM (active) and 37.7 µM (active) and 31.4 µM (active); in assay [16], 17.6 µM (active) [middle of 4 runs]; in [17] it was 37.8 µM (active) [middle of 4 runs]; in [18], 32 µM (active) [middle of 4 runs]; in assay [19], 33.1 µM (active) [middle of 4 runs]. In addition, the half-maximal activity concentration (AC50) in [20] was 4.67 µM (active). Also, the result in assay [20] was inactive.
Take `CN1CSC(=S)N(C)C1`: the AC50 in assay [1] was 20 µM (active); in [2], 16.9 µM (active); in assay [9], 16.4 µM (active); in [16] it was 14.5 µM (active). In addition, the outcome in assay [3], in assay [4], in assay [5], in assay [6], in [7] and in [8] was inactive. Moreover, the result in assay [10], in [11], in [12], in assay [14], in assay [15] and in assay [17] was inactive. In addition, the outcome in assay [18], in assay [19] and in assay [20] was inactive.
As for `C#CCN1C(=O)COc2cc(F)c(N3C(=O)C4=C(CCCC4)C3=O)cc21`, the concentration at half-maximal activity (AC50) in assay [1] is 3.97 µM (active). Moreover, the outcome in assay [2], in [3], in assay [4], in assay [5], in assay [6] and in [7] was inactive. Besides, the result in [8], in assay [9], in assay [10], in assay [11], in assay [12] and in assay [13] was inactive. Besides, the outcome in assay [14], in assay [15], in [16], in assay [17], in assay [18] and in assay [19] was inactive. The result in [20] was inactive.
On to `CC(C)(C)C(O)/C(=C\c1ccc(Cl)cc1Cl)n1cncn1` (centres undefined), for which the AC50 in [1] was 27.5 µM (active); in [2] it was 27.7 µM (active); in assay [3], 31.1 µM (active); in [4], 35.1 µM (active); in [6], 27.6 µM (active); in [7], 30.3 µM (active). Also, the concentration at half-maximal activity (AC50) in assay [8] was 20 µM (active); in assay [10], 8.37 µM (active); in assay [16] it was 20 µM (active); in assay [20], 15 µM (active). The outcome in assay [5], in assay [9], in assay [11], in [12], in assay [13] and in assay [14] was inactive. For the same compound, the result in assay [15], in assay [17], in assay [18] and in assay [19] was inactive.

These data come from PubChem BioAssay (EPA / NIEHS).
